MARV entry inh: Marburg virus entry inhibition. Marburg virus pseudotyped entry inhibition, cell reporter. Potency, µM (doses to about 37.8 µM), usual class: inhibitors. 300,000 tested, 1.8% active; calls by dose curve; tested in HEK293 cells
HCV inh: blocks hepatitis C virus | AID 651820 | Huh7.5.1 HCVcc-Cre infection, luciferase reporter, 44 h | Potency, µM (series often up to 41.8 µM), usual class: inhibitors | 340,000 tested, 3.4% active; active = well fitted inhibition curve with a large enough effect; inconclusive = small, poorly fitted or top-dose-only effect, or another doubt; inactive = no such curve, though single readings can be large or run the other way
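Compounds are dispensed onto cells plated 4 h earlier at 1,000 per well, with HCVcc-Cre virus (about 0.5 moi) added next. Following 44 h of culture, luminescent signal is measured for 15 sec after 15 min with substrate at room temperature.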
HCMV inh: human cytomegalovirus inhibition | HFF cells, HCMV-luciferase reporter, 72 h; active compounds read low | activity change, negative = inhibition, % at 57.5 µM | 410,000 tested, 4.5% active; in the data active = activity change below about -60%; inconclusive = no clear call, values can overlap the other calls; inactive = above about -39%
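Inhibition of viral replication was scored as loss of reporter luminescence in HFFs infected with HCMV-luciferase (MOI 1 PFU/cell) for 72 h; compounds tested at 2 doses, normalized to buffer and Salinomycin controls.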
Lassa entry inh: inhibitors of Lassa virus binding or cell entry; Lassa virus pseudotype entry inhibition, cell reporter; Potency, µM (titrated, usually from 37.9 µM), actives largely listed as inhibitors; 300,000 tested, 1.2% active; AID 540256; calls by dose curve; tested in HEK293 cells; also: nearly all actives have a fitted effect of over 50% in size
FMDV inh: foot and mouth disease virus antiviral activity | 410,000 tested, 1.2% active | FMDV antiviral cell-based qHTS | AID 1159524 | Potency, µM (doses to about 57.9 µM), most hits filed as inhibitors; calls by dose curve; tested in HEK293T cells; also: read-out not given here; nearly all actives have a fitted effect of over 45% in size
Of the large screens only hits and unclear results are named; the others gave an inactive call; ! = not active in a repeat. Rows were chosen to be rich in hits. Some 7.9% of all compounds tested hit in one or more screens of this group.

CC1CCN(c2nc3c(c(=O)n(C)c(=O)n3C)n2CCSc2nc3ccccc3s2)CC1	MARV entry inh inconclusive, HCV inh 11µM, Lassa entry inh inconclusive
Cc1c(C(=O)NCCc2ccccc2)oc2ccc(S(=O)(=O)N3CCOCC3)cc12	HCV inh inconclusive, Lassa entry inh inconclusive
CCC1=C(c2ccc(C)cc2)S(=O)(=O)N=C1N1CCC(C(=O)Nc2ccccc2C(=O)OC)CC1	Lassa entry inh inconclusive, FMDV inh inconclusive (no result: MARV entry inh, HCV inh)
O=Nc1c2cc3ccccc3[nH]c-2c2ccccc12	MARV entry inh inconclusive, HCV inh inconclusive, Lassa entry inh inconclusive
C[C@@]12CCCO[C@@]13C=CC(=O)C=C3CCC2	none (no result: MARV entry inh, HCV inh, Lassa entry inh, FMDV inh)
O=C1CN(C(=O)Cn2ncc(Cl)c(Cl)c2=O)c2ccccc2N1	MARV entry inh inconclusive, HCV inh 5.62µM, HCMV inh -94.9, Lassa entry inh inconclusive, FMDV inh inconclusive
CCOc1ccc(CNC(=O)Cc2ccc(NC(=O)N3CCCCc4ccccc43)cc2)cc1OC	none (no result: MARV entry inh, HCV inh)
Cc1ccc(C(=O)N/N=C/c2ccc([N+](=O)[O-])s2)cc1	MARV entry inh 11.2µM, HCV inh 2.82µM, Lassa entry inh inconclusive, FMDV inh 2.82µM
NC(=O)c1oc2ccccc2c1NC(=O)c1ccc(F)cc1	HCV inh inconclusive (no result: MARV entry inh, Lassa entry inh)
Cc1oc(-c2ccc(C(=O)NCCC(C)C)cc2)nc1CS(=O)(=O)c1ccccc1	none (no result: MARV entry inh, HCV inh)
Brc1ccccc1OCCCCn1cnc2ccccc21	MARV entry inh inconclusive, HCV inh 10µM, HCMV inh -60.2, Lassa entry inh inconclusive
Cc1cccc(N(CC(=O)NC2CCCC2)C(=O)c2cc3cc4cccc(C)c4nc3s2)c1C	MARV entry inh inconclusive, HCV inh inconclusive
Cc1ccccc1CNC(=O)Nc1ccc2c(c1)N(C)C(=O)c1ccccc1S2	HCMV inh -97, FMDV inh inconclusive (no result: HCV inh)
COC(=O)CC(Oc1c(C)n(C)c2ccccc2c1=O)c1ccccc1 (stereo not drawn)	none (no result: HCV inh, HCMV inh, Lassa entry inh, FMDV inh)
O=C(N/N=C/c1ccc[nH]1)c1cccc([N+](=O)[O-])c1	HCV inh 3.5µM, Lassa entry inh inconclusive
COCCNC(=O)c1cccc2c1C(=O)c1ccc(N3CCOCC3)cc1S2(=O)=O	HCMV inh -102.4 (no result: MARV entry inh, Lassa entry inh)
COc1cc(OC)c2ccc(=O)oc2c1C(CC(=O)N1CCCC1)c1ccc(N(C)C)cc1 (stereo not drawn)	none (no result: MARV entry inh, Lassa entry inh)
COc1ccc(C(=O)C2CCCN(Cc3cccn3-c3nccs3)C2)cc1OC (stereo not drawn)	HCV inh inconclusive, FMDV inh inconclusive (no result: MARV entry inh, Lassa entry inh)
CCc1ccc(C(=O)CC2(O)C(=O)N(CCc3ccccc3)c3ccc(Cl)cc32)cc1 (stereo not drawn)	MARV entry inh inconclusive, Lassa entry inh inconclusive (no result: HCV inh)
CCN(CC)C(=O)c1ccc(NC(=O)CCn2nc(-c3ccc(C)cc3)c3ccccc3c2=O)cc1	MARV entry inh inconclusive, HCMV inh -65, Lassa entry inh inconclusive, FMDV inh inconclusive (no result: HCV inh)
COc1cccc(C(=O)/C=C/Nc2cc(C)ccc2O)c1	MARV entry inh inconclusive, HCV inh 2.2µM, HCMV inh -79
CC(C)=CCC/C(C)=C/CNC(=O)C[C@H]1C[C@H](C(=O)N2CCOCC2)[C@@]2(CCC3CCCC3)c3[nH]c4cc(CCC(=O)N(C)C)ccc4c3CCN2C1=O	HCV inh 11µM, HCMV inh -108, FMDV inh inconclusive (no result: MARV entry inh, Lassa entry inh)
CC(C)Cn1nc(NC(=O)C2CCCO2)c2cc3ccccc3nc21 (stereo not drawn)	MARV entry inh inconclusive
Cc1n[nH]c(C)c1N1C(=O)c2cccc3c(Br)ccc(c23)C1=O	HCV inh inconclusive, Lassa entry inh inconclusive
CCCNC(=O)C1CCC(Cn2c(=O)c3sccc3n(Cc3cccc(OC)c3)c2=O)CC1 (stereo not drawn)	none (no result: MARV entry inh, HCV inh)
O=C1NC(=S)N/C1=C/c1cccn1-c1ccc([N+](=O)[O-])cc1	none
C=CCn1c(O)c(N=NC(=S)Nc2ccccc2F)c2ccccc21	HCV inh 10µM, HCMV inh -93 (no result: MARV entry inh, Lassa entry inh)
O=C1CCC2=C(O1)C(O)=C(O)CC2	none (no result: HCV inh, HCMV inh, Lassa entry inh, FMDV inh)
C=C(C)Cn1c(=O)c2c(nc3n2CCN3c2ccc(CC)cc2)n(C)c1=O	HCMV inh inconclusive (no result: MARV entry inh, HCV inh)
CCC(Oc1ccccc1OC)C(=O)N1CC(=O)Nc2ccccc21 (stereo not drawn)	HCMV inh -74.5
Cc1cccc(C(=O)Nc2ccc3c(c2)nc(C)n3C)c1	MARV entry inh inconclusive, HCMV inh -102, Lassa entry inh inconclusive
Cc1cc(C(=O)N/N=C/c2ccc([N+](=O)[O-])s2)n[nH]1	MARV entry inh inconclusive, HCV inh 10µM, HCMV inh -91, Lassa entry inh inconclusive
CN(C)C(=S)Nc1nc2ccccc2s1	HCV inh 14.1µM (no result: MARV entry inh, Lassa entry inh)
Cc1cc(C(=O)C(=O)Nc2nnc(C(C)C)s2)c(C)n1-c1ccccc1	HCMV inh -87.3, FMDV inh inconclusive (no result: HCV inh)
COC(=O)N/N=C/c1ccccc1Cl	HCMV inh -74.7, Lassa entry inh inconclusive
CC1CCCCC1NC(=S)Nc1cccc(S(=O)(=O)N(C)C)c1 (stereo not drawn)	HCMV inh -68.5
CCOC(=O)c1ccccc1NC(=O)c1cc2c(s1)-c1ccccc1SC2	MARV entry inh inconclusive (no result: HCV inh)
Nc1cc(OC(=O)c2ccc(F)cc2)nn1S(=O)(=O)c1ccc(F)cc1	Lassa entry inh 2µM
CN(C)c1ccnc2sc(C(=O)c3ccc(Br)cc3)c(N)c12	none
O=C(NC1CCCCC1)c1ccccc1NC(=S)NC(=O)C1CCC1	MARV entry inh inconclusive, HCMV inh -62
CCCCNc1nc(NCc2ccccc2)nc2ccccc12	FMDV inh inconclusive (no result: MARV entry inh, HCV inh, Lassa entry inh)
CCN1CCN(c2ccc(S(=O)(=O)N3CCCCC3)cc2NC(=O)/C=C/c2ccc(Cl)cc2)CC1	MARV entry inh inconclusive, HCV inh 32µM, Lassa entry inh 18µM
Cc1ccc2ccc(C(Nc3ccccc3)c3ccc(C(C)C)cc3)c(O)c2n1 (stereo not drawn)	none (no result: MARV entry inh, HCV inh, Lassa entry inh)
COc1ccc(OC(=O)c2nc(SCc3ccc(C)cc3)ncc2Cl)cc1	none (no result: HCV inh)
Cc1cccc(C(=O)Nc2ccc3nc(SCC(=O)N4CCc5ccccc54)sc3c2)c1	none (no result: HCV inh)
CCOC(=O)c1cc(-c2ccccc2)nn1Cc1ccccc1	MARV entry inh inconclusive (no result: HCV inh)
COC(=O)c1cc(=O)nc(NN=C2c3ccccc3-c3ccccc32)s1	HCMV inh -65.6 (no result: MARV entry inh, HCV inh, Lassa entry inh)
COC(=O)/C=C/[C@@H]1CCCN1c1ccc(OC)cc1	none (no result: MARV entry inh, HCV inh, Lassa entry inh, FMDV inh)
CC(C)(C)N1C(=O)[C@@H]2[C@H]3[C@H](O)[C@H](O)CC(=NOCc4ccccc4)[C@H]3CC[C@H]2C1=O	none (no result: HCV inh, HCMV inh, Lassa entry inh, FMDV inh)
COc1ccc(C=C(C(C)=O)C(C)=O)cc1OC	FMDV inh 28.2µM
Oc1ccc(C2=NNC(=NCc3ccc4c(c3)OCO4)SC2)c(O)c1	MARV entry inh inconclusive
COc1cc2ccccc2cc1C(=O)N1CCc2ccccc21	MARV entry inh inconclusive, HCV inh 8.91µM
O=c1c(-c2ccccc2)c(O)c2ccccc2n1-c1ccccc1	HCMV inh -64
CC1CC[C@@]2(OC1)OC1C(O)C3C4CC[C@H]5CC(O[C@@H]6O[C@@H](CO)[C@H](OC7OC(CO)C(O)C(OC8OCC(O)C(O)[C@H]8O)[C@@H]7O[C@@H]7OC(CO)[C@H](O)[C@@H](O[C@@H]8OC(CO)C(O)C(O)C8O)C7O)C(O)C6O)C(O)C[C@]5(C)C4CC[C@]3(C)C1C2C (stereo partly drawn)	FMDV inh 35µM (no result: MARV entry inh, HCV inh, HCMV inh, Lassa entry inh)
CCOC(=O)c1ccc2nc(C)c(CCC(C)=O)c(Cl)c2c1	Lassa entry inh inconclusive

Screens deposited in PubChem by National Center for Advancing Translational Sciences (NCATS).
